Assay outcomes deposited in PubChem by several laboratories.
aDG glyco up: increases alpha dystroglycan glycosylation | Pro5-aDG cells, alpha-DG glycosylation AlphaScreen (IIH6); 0% Pro5, 100% B10-LARGE cell signal | activation, % at 10 µM | 0.22% of 360,000 active;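 active means activation of at least 8% versus controls, or a plate z-score of at least 8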;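 further: Pro5 are CHO cells carrying HIG-tagged alpha-DG that lacks glycosylation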
ADAM17 inh: inhibits human ADAM17. P78536. recombinant ADAM17, EDANS/DABCYL FRET peptide cleavage. inhibition, % at 6.95 µM. 0.83% of 370,000 active. AID 720648;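 active means inhibition above the mean of compounds lying between control limits plus 3 SD, set per campaign, cut at about 8.5% in these data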;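 further: 0% = DMSO-only wells as the low control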
FAS TE block: FAS thioesterase (human) inhibition; recombinant FAS-TE, OMFH fluorogenic substrate, fluorescence endpoint; AID 602261; 0.67% of 360,000 active; inhibition, % at 15 µM;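 active means compounds whose normalised, plate-corrected inhibition of enzyme fluorescence in the single-dose primary screen is 50% or more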;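 further: 0% = DMSO with enzyme and 100% = substrate without enzyme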
ADAM10 inh: inhibitors of human ADAM10; recombinant ADAM10, EDANS/DABCYL FRET peptide cleavage, 3 h; 0.62% of 370,000 active; O14672; inhibition, % at 7 µM;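 active means inhibition above a per-campaign cutoff equal to the mean of compounds falling between control-based bounds plus 3 SD, cut at about 20% in these data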;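 further: 0% = DMSO wells while the 100% control is not disclosed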
Target sequence (O14672 214-748 limits assumed): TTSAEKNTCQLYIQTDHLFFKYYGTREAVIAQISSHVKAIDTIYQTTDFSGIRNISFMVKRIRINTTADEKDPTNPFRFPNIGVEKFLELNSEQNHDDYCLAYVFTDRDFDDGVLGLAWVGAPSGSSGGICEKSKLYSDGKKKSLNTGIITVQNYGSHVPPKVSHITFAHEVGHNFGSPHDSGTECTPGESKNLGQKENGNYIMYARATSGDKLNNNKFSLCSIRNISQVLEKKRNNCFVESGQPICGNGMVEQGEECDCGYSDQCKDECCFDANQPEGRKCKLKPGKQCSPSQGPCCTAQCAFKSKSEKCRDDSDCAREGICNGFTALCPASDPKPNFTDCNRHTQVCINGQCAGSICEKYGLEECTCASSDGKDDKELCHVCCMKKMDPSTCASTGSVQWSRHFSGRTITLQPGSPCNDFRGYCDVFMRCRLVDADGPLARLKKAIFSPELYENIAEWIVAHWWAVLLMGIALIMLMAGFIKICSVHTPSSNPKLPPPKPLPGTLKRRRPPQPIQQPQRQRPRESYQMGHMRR
NR3A LBD binder: NR3A (human) ligand-binding domain modulation; NR3A LBD differential scanning fluorimetry, Tm shift; 0% = protein alone, 100% = glycine-bound protein; Tm shift relative to glycine control, % at 25 µM; 2.5% of 340,000 active;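 active means melting temperature shift of at least 10% of the positive control shift, at one fixed dose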
aDG conf: alpha-DG glycosylation activation, confirmation. shares compounds with aDG glyco up. Pro5-aDG cells, IIH6 AlphaLISA; scaled to LARGE-overexpressing B10 cells as 100%. activation, % at 10 µM (by protocol). 17% of 600 active. AID 651671;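 active means activation of at least 7% in one or more replicates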;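 further: cells exposed to compound for two days before detection; 0% = DMSO-treated Pro5 cells and 100% = DMSO-treated B10-LARGE cells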
* = called active by the depositor; nt = not tested or not shown. Only some compounds are listed: those with a hit (about 4% of all), similar ones and a draw of the others.

SMILES | aDG glyco up | ADAM17 inh | FAS TE block | ADAM10 inh | NR3A LBD binder | aDG conf
COc1cc(NS(=O)(=O)c2ccc(C)cc2C)cc(OC)c1OC | 3 | -1 | -2 | 1 | 2 | nt
COCCNC(=S)N(CCc1c(C)[nH]c2ccc(C)cc12)Cc1ccco1 | 0 | -5 | 11 | 3 | -7 | nt
O=C(CCN1C(=O)COc2ccccc21)NCCCN1CCCC1 | 6.4* | -11 | -6 | -24 | -3 | 2
O=C(Nc1ccc(Br)cc1)OC1CC2CC1[C@H]1CCCCN1[C@H]2Cc1ccccc1 (stereo not given in full) | nt | 0 | nt | -2 | nt | nt
CCOC(=O)c1cn2ccc(C)cc2n1 | 20* | -11 | -4 | -23 | -1 | 1
CC(C)NC(=O)N(C)C[C@H]1Oc2ccc(NS(=O)(=O)c3cn(C)cn3)cc2C(=O)N([C@H](C)CO)C[C@@H]1C | 9.3* | -3 | -8 | 2 | 0 | 2
CNc1nc(-c2c(C)n(C)c3ccc(OC)cc23)cs1 | 3.0* | 0 | -24 | -1 | -2 | 4
CCN(C(=O)COC(=O)CCOc1ccccc1)c1c(N)n(Cc2ccccc2)c(=O)[nH]c1=O | 0 | -2 | -3 | -10 | 2 | nt
CC(=O)c1ccc(N2CCN(C(=O)Nc3ccc(C(C)C)cc3)CC2)cc1 | 7.4* | 2 | 6 | -1 | -1 | 6.8*
CN1CCN(c2ccc([N+](=O)[O-])cc2/C=N/NC(=O)c2cccc([N+](=O)[O-])c2)CC1 | nt | 3 | nt | 4 | nt | nt
O=C(CSc1nc(-c2ccccc2)c(-c2ccccc2)o1)NC1CCS(=O)(=O)C1 (stereo not given) | 0 | -4 | 9 | -12 | -1 | nt
Cc1ccc2nc(Cl)c(/C=N/NC(=O)[C@H]3C[C@@H]3c3ccccc3)cc2c1 | 0 | -6 | 12 | -14 | 0 | nt
CN(C)c1nc(-c2cn(CCC#N)c3ccccc23)cs1 | 5.1* | -1 | 5 | -25 | 0 | 2
CCc1c(C)sc2nc(SCC(=O)Nc3cc(C)on3)n(CCOC)c(=O)c12 | 0 | -1 | 0 | 10 | 0 | nt
CCn1cc(C(=O)NCC(OC)OC)c(=O)c2cc(S(=O)(=O)N3CCOCC3)ccc21 | 7.6* | -2 | -1 | -9 | 2 | 0
Cc1cc(C)cc(NC(=O)C(OC(=O)c2cc[n+]([O-])cc2)c2ccccc2)c1 (stereo not given) | 0 | -3 | 1 | -6 | 2 | nt
COCCCNc1nc2c(c(=O)[nH]c(=O)n2C)n1CC(O)COc1ccccc1 (stereo not given) | 11* | 2 | -6 | 7 | -1 | -1
O=C(CN1CCN(Cc2ccccc2Cl)CC1)N/N=C/C=C/c1ccco1 | 0 | -2 | -8 | -2 | 0 | nt
CCN(CC)S(=O)(=O)c1ccc(C)c(NC(=S)N2CCN(C/C=C/c3ccccc3)CC2)c1 | 8.6* | 3 | 6 | 2 | -3 | 1
CC(C)Cc1cc(CN2CCC(CO)(Cc3cccc(C(F)(F)F)c3)CC2)[nH]n1 | 10* | 1 | 0 | 2 | -5 | 4
Cc1cc(NC(=O)Cc2ccccc2)c2ccccc2n1 | 7.5* | 1 | -3 | 6 | 0 | 0
CC12CCC(C(NC(=S)NN)C1=O)C2(C)C (stereo not given) | 27* | 4 | -5 | 9 | 0 | 0
c1cncc(-c2nnc(-c3cccnc3)nn2)c1 | 13* | 0 | -4 | 6 | 1 | 7.6*
CCOC(=O)c1ccc(NC(=O)c2nc[nH]c2C(=O)N[C@@H](CC(C)C)C(=O)OC(C)(C)C)cc1 | 0 | 4 | 9 | 3 | -8 | nt
Cc1onc(-c2ccccc2)c1C(=O)N/N=C/c1ccc([N+](=O)[O-])s1 | 6.0* | 3 | -9 | -2 | -10 | 3
SMILES | aDG glyco up | ADAM17 inh | FAS TE block | ADAM10 inh | NR3A LBD binder | aDG conf
Cc1ccccc1NC(=O)CSc1ccc(-c2ccc(-n3cccn3)cc2)nn1 | 0 | -3 | -7 | -9 | 1 | nt
CCN(CC)S(=O)(=O)c1ccc(=O)n(CC(=O)N2Cc3ccccc3CC2C(N)=O)c1 (stereo not given) | 3.4* | -7 | -6 | 0 | 1 | -1
CC(OC(=O)CCc1nc2ccccc2c(=O)[nH]1)C(=O)NC1CCCC1 (stereo not given) | 0 | 2 | -8 | 4 | -3 | nt
Nn1cc(-c2ccccc2)nc1SCC(=O)NC1CCS(=O)(=O)C1 (stereo not given) | 6.9* | -1 | -8 | -8 | -2 | 1
Cc1ccc2c(Cl)cc(Cl)c(OCC(=O)NC(C)(C)C)c2n1 | 0 | -12 | 19 | -24 | -18 | nt
Cc1ccc(NC(=O)CN2C(=O)COc3ccc(S(=O)(=O)N4CCCC4)cc32)c(C)c1 | 0 | 3 | 1 | 5 | 0 | nt
CN(CC(=O)Nc1cccc(F)c1)C(=O)c1cccc(S(=O)(=O)N2CCN(c3ccccc3)CC2)c1 | 8.0* | 2 | 14 | 9 | -4 | -1
CCOC(=O)c1ccc(NC(=O)COc2ccccc2CNCCc2ccccc2)cc1 | 5.8* | 1 | 5 | 3 | -3 | 3
O=C(/C=C/c1cccc([N+](=O)[O-])c1)N(c1ccccn1)c1ccccn1 | 0 | -3 | 2 | 4 | -1 | nt
O=C(CS(=O)(=O)Cc1ccccc1)Nc1ccc2c(c1)OCO2 | 0 | -5 | 3 | -6 | 0 | nt
CCC(CC)c1nnc(NC(=O)c2ccc(N3CCCCC3)c([N+](=O)[O-])c2)s1 | 0 | -3 | 22 | -2 | -7 | nt
COCCCn1c(=O)c2sccc2n2c(CCCC(=O)NCc3ccccc3)nnc12 | 0 | 1 | -5 | 0 | -3 | nt
CCCc1cc(C(=O)Cc2nc3ccccc3s2)c(O)cc1O | 0 | -167 | 10 | -472 | -4 | nt
Cc1ccc(S(N)(=O)=O)cc1NC(=O)/C=C/c1cccs1 | 0 | -1 | -6 | 8 | -5 | nt
Cc1cc(C)c(C#N)c(SCC(=O)Nc2ccc3c(c2)OCO3)n1 | 0 | 1 | 30 | 0 | 2 | nt
O=C(O)CSc1nnc(-c2ccccc2O)n1Cc1ccccc1 | 83* | -4 | -9 | -10 | 0 | 0
CCN1CCc2c(sc(NC(=O)c3ccc(S(=O)(=O)N4CC(C)OC(C)C4)cc3)c2C(N)=O)C1 (stereo not given) | 17* | -6 | -4 | -7 | 1 | 3
COC(=O)c1cccc(NC(=O)CN2C(=O)c3ccccc3C2=O)c1 | 1.3* | -7 | -3 | -28 | 0 | 1
C/C(=N\Nc1nc(C)cc(-c2ccccc2)n1)c1ccc(C)o1 | 4.6* | -3 | 1 | -7 | -1 | 2
COc1ccc(CNC(=O)c2cccc3c(-c4cccnc4)coc23)cc1OC | 8.1* | -2 | -9 | 2 | nt | 1
CCc1ccc(NC(=S)NC2CC3CCCC(C2)N3Cc2cccs2)cc1 (stereo not given) | 4.0* | 3 | 9 | 2 | -5 | 2
CN1CC[n+]2cnc3ccccc3c21 | 6.2* | -6 | -5 | -31 | 1 | -1
COc1ccccc1N1CC(C(=O)Nc2ccc(C)c(S(=O)(=O)N3CCOCC3)c2)CC1=O (stereo not given) | 0 | -1 | -6 | -15 | 2 | nt
COc1ccc(-c2nn(-c3ccccc3)cc2C=O)cc1[N+](=O)[O-] | 0 | -2 | 6 | 8 | -1 | nt
